CYP2C9 inhib – inhibitors of human CYP2C9 | CYP2C9 Supersomes, luciferin-H conversion, luminescence | AID 777 | inhibition, % at 5 µM | P11712 | 20% of 96,000 active;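 active means blocking of liver enzyme CYP2C9 beyond about 50% at 5 µM, limit read from the data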
PLAP act – human PLAP activation; 1.2% of 96,000 active; AID 696; purified PLAP enzyme, luminescent substrate read-out; stronger effect = higher value; activation fold at 20 µM; P05187; in the data active means activation fold above about 2
CYP2C19 inhib – blocks human cytochrome P450 2C19; inhibition, % at 5 µM; 21% of 96,000 active; CYP2C19 Supersomes, luciferin-H EGE luminescence, 30 min;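 active means CYP2C19 inhibition above a set limit at 5 µM in the primary screen, cut at about 50% in these data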
Target sequence (P33261 whole entry, looked up): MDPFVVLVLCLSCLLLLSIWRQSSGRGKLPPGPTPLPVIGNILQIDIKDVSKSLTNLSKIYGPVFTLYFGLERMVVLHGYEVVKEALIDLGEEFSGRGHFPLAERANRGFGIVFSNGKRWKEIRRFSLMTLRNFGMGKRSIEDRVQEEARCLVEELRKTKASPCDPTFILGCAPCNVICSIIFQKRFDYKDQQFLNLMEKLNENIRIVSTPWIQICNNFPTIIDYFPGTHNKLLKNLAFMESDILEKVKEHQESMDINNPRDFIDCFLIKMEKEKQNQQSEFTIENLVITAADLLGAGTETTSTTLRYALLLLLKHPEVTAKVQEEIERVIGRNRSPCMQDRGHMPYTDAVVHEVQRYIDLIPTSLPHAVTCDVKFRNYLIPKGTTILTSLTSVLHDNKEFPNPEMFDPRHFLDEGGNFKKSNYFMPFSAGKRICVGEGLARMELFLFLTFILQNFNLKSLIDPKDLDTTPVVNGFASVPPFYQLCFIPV
CYP2C19 activ – increases human CYP2C19 enzyme activity; activation factor at 5 µM; 96,000 tested, under 10 active; recombinant CYP2C19, luciferin-H EGE luminescence; stronger effect = higher value; 0 = fully inhibited enzyme, 1 = untreated enzyme; AID 1025; P33261;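 active means activation factor of at least 2 at 5 µM in the primary screen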
CYP2C9 act – activators of human CYP2C9. P11712. recombinant CYP2C9, luciferin-H conversion, luminescence; stronger effect = higher value; factor 1 = untreated enzyme, 0 = blocked. activation factor at 5 µM. 1.4% of 96,000 active;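 active means activation factor of 2 or more for CYP2C9 at a 5 µM dose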
Hits are given with their value. Most compounds without a hit are left out; they make up all but 31% or so of the library.

What do the screens show for `c1ccc(CNc2nc3ccccc3n3cnnc23)cc1`?
CYP2C9 inhib: inactive; PLAP act: inactive; CYP2C19 inhib: inactive; CYP2C19 activ: inactive; CYP2C9 act: inactive

What do the screens show for `CCCc1ccc(C(=O)CCC(=O)O)cc1`?
CYP2C9 inhib: inactive; PLAP act: inactive; CYP2C19 inhib: inactive; CYP2C19 activ: inactive; CYP2C9 act: inactive

How did Brc1ccc2c(c1)CNc1c(ncnc1N1CCOCC1)O2 do in these assays?
CYP2C9 inhib: 58; PLAP act: inactive; CYP2C19 inhib: 98; CYP2C19 activ: inactive; CYP2C9 act: inactive

What do the screens show for `CCc1cc2c(=O)c(Oc3ccccc3)c(C)oc2cc1O`?
CYP2C9 inhib: inactive; PLAP act: inactive; CYP2C19 inhib: inactive; CYP2C19 activ: inactive; CYP2C9 act: inactive

How did CC(C)C(c1nnnn1Cc1ccccc1)N1CCN(Cc2ccc3c(c2)OCO3)CC1 (stereo not given) do in these assays?
CYP2C9 inhib: 67.9; PLAP act: inactive; CYP2C19 inhib: 92.0; CYP2C19 activ: inactive; CYP2C9 act: inactive

Results for COCCN1C(=O)c2ccc(C(=O)Nc3nccs3)cc2C1=O ?
CYP2C9 inhib: inactive; PLAP act: inactive; CYP2C19 inhib: inactive; CYP2C19 activ: inactive; CYP2C9 act: inactive

What do the screens show for `CC1CCN(S(=O)(=O)c2ccc(Br)s2)CC1`?
CYP2C9 inhib: inactive; PLAP act: inactive; CYP2C19 inhib: 95; CYP2C19 activ: inactive; CYP2C9 act: inactive

What do the screens show for `Cc1nc(NC(=O)CC(C)C)sc1-c1csc(Nc2ccc(Cl)cc2Cl)n1`?
CYP2C9 inhib: inactive; PLAP act: inactive; CYP2C19 inhib: inactive; CYP2C19 activ: inactive; CYP2C9 act: inactive

How did COCCn1cnnc1SCC(=O)Nc1ccccc1C(=O)Nc1ccc2c(c1)OCO2 do in these assays?
CYP2C9 inhib: 93.5; PLAP act: inactive; CYP2C19 inhib: 57.5; CYP2C19 activ: inactive; CYP2C9 act: inactive

Results for CC(=O)Nc1nc(-c2ccc(Cl)cc2)nc(C)c1C(C)=O ?
CYP2C9 inhib: inactive; PLAP act: inactive; CYP2C19 inhib: inactive; CYP2C19 activ: inactive; CYP2C9 act: inactive

How did CCCCOC1(c2ccccc2)NC(=S)NN=C1c1ccccc1 (stereo not given) do in these assays?
CYP2C9 inhib: 95; PLAP act: inactive; CYP2C19 inhib: 79; CYP2C19 activ: inactive; CYP2C9 act: inactive

Results for Cn1c(CN2CCCC2)nc2cc(NS(=O)(=O)c3ccc(Cl)cc3)ccc21 ?
CYP2C9 inhib: inactive; PLAP act: inactive; CYP2C19 inhib: inactive; CYP2C19 activ: inactive; CYP2C9 act: inactive

What do the screens show for `CCOC(=O)n1c(=O)oc2cc(S(=O)(=O)N3CCOCC3)ccc21`?
CYP2C9 inhib: inactive; PLAP act: inactive; CYP2C19 inhib: inactive; CYP2C19 activ: inactive; CYP2C9 act: inactive

Results for COC(/C=C/Nc1ccc(C)c(C)c1)=C(C#N)C#N ?
CYP2C9 inhib: inactive; PLAP act: inactive; CYP2C19 inhib: inactive; CYP2C19 activ: inactive; CYP2C9 act: inactive

What do the screens show for `CCCOC(=O)C1C2C=C[C@]3(CN(CCc4ccccc4)C(=O)[C@H]13)O2` (stereo not given in full)?
CYP2C9 inhib: inactive; PLAP act: inactive; CYP2C19 inhib: inactive; CYP2C19 activ: inactive; CYP2C9 act: inactive

How did Cc1nnc(SCCn2c(N3CC(C)CC(C)C3)nc3c2c(=O)[nH]c(=O)n3C)s1 (stereo not given) do in these assays?
CYP2C9 inhib: 61; PLAP act: inactive; CYP2C19 inhib: inactive; CYP2C19 activ: inactive; CYP2C9 act: inactive

How did O=C(OCc1cc(Cl)ccc1OC(F)F)c1cc(S(=O)(=O)O)ccc1O do in these assays?
CYP2C9 inhib: 73; PLAP act: inactive; CYP2C19 inhib: inactive; CYP2C19 activ: inactive; CYP2C9 act: inactive

What do the screens show for `Cc1ccc2[nH]c3c(c2c1)CCc1cn[nH]c1-3`?
CYP2C9 inhib: 88; PLAP act: inactive; CYP2C19 inhib: 70; CYP2C19 activ: inactive; CYP2C9 act: inactive

Results for CCOc1ccc(/C(O)=C2/C(=O)C(=O)N(CCOCCO)C2c2cccnc2)cc1 (stereo not given) ?
CYP2C9 inhib: inactive; PLAP act: inactive; CYP2C19 inhib: inactive; CYP2C19 activ: inactive; CYP2C9 act: inactive

What do the screens show for `COc1ccc(OC)c(NC(=O)C23CC4CC(C2)CC(n2cnc(Br)n2)(C4)C3)c1`?
CYP2C9 inhib: inactive; PLAP act: inactive; CYP2C19 inhib: 72; CYP2C19 activ: inactive; CYP2C9 act: 2.6

How did O=C(c1ccc2ccccc2c1)N1CCN(c2ccc(O)cc2)CC1 do in these assays?
CYP2C9 inhib: inactive; PLAP act: inactive; CYP2C19 inhib: 62; CYP2C19 activ: inactive; CYP2C9 act: inactive

How did Cc1c(-c2nc(N)nc(Nc3ccccc3)n2)oc2ccccc12 do in these assays?
CYP2C9 inhib: 84; PLAP act: inactive; CYP2C19 inhib: inactive; CYP2C19 activ: inactive; CYP2C9 act: inactive

What do the screens show for `NC(=O)c1ccsc1NC(=O)CSc1ccccc1F`?
CYP2C9 inhib: inactive; PLAP act: inactive; CYP2C19 inhib: inactive; CYP2C19 activ: inactive; CYP2C9 act: inactive

What do the screens show for `CCOc1ccccc1C(=O)Nc1cccc(-c2nnc(-c3ccccc3)o2)c1`?
CYP2C9 inhib: inactive; PLAP act: inactive; CYP2C19 inhib: inactive; CYP2C19 activ: inactive; CYP2C9 act: inactive

Results for CCOC(=O)NCC(C)(C)CNC(=O)OCC ?
CYP2C9 inhib: inactive; PLAP act: inactive; CYP2C19 inhib: inactive; CYP2C19 activ: inactive; CYP2C9 act: inactive

What do the screens show for `CC(=NCCc1ccccc1)C1=C(O)COC1=O`?
CYP2C9 inhib: inactive; PLAP act: inactive; CYP2C19 inhib: inactive; CYP2C19 activ: inactive; CYP2C9 act: inactive

How did O=C(Cn1cc2c(n1)CCCC2)Nc1cc(-c2cccc(Cl)c2)no1 do in these assays?
CYP2C9 inhib: 57; PLAP act: inactive; CYP2C19 inhib: inactive; CYP2C19 activ: inactive; CYP2C9 act: inactive

What do the screens show for `O=C(c1ccsc1)N1CCN(C(=O)c2cccs2)CC1`?
CYP2C9 inhib: 67; PLAP act: inactive; CYP2C19 inhib: 95; CYP2C19 activ: inactive; CYP2C9 act: inactive

How did CCCCc1nn(-c2cc(Cl)ccc2OC)c2c1C(=O)CCC2 do in these assays?
CYP2C9 inhib: 92; PLAP act: inactive; CYP2C19 inhib: 97; CYP2C19 activ: inactive; CYP2C9 act: inactive

Results for CCOC(=O)c1ccc2c(c1)nc(COc1ccccc1C#N)n2CC ?
CYP2C9 inhib: inactive; PLAP act: inactive; CYP2C19 inhib: inactive; CYP2C19 activ: inactive; CYP2C9 act: inactive

How did CCN(CC)S(=O)(=O)c1ccc(S(=O)(=O)Nc2ccc3c(c2)oc2ccccc23)cc1 do in these assays?
CYP2C9 inhib: 99.5; PLAP act: inactive; CYP2C19 inhib: 69.6; CYP2C19 activ: inactive; CYP2C9 act: inactive

What do the screens show for `Cn1c(SCc2ccccn2)nnc1-c1ccncc1`?
CYP2C9 inhib: inactive; PLAP act: inactive; CYP2C19 inhib: 94; CYP2C19 activ: inactive; CYP2C9 act: inactive
